Screening results: PubChem, The Scripps Research Institute Molecular Screening Center
Most compounds without a hit are left out; they make up all but 4.1% or so of the library.
ssDAF12 agonist: activates DAF-12 receptor from parasite S. stercoralis. HEK293 ssDAF-12/GRIP1 lit1-tk-luc reporter, luminescence; % of 3 µM dafachronic acid response. activation, % at 6.8 µM. hit rate 1% among 370,000. AID 652126;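 active = activation above the mean over all tested compounds plus 3 SD, cut at about 0.9% in these data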;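 also: 0% = DMSO-only wells and 100% = 3 µM delta7-dafachronic acid wells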
hcDAF-12 act: H. contortus DAF-12 activation, primary screen. activation, % at 6.8 µM. AID 652067. HEK293 hcDAF-12 lit1-tk-luc reporter, luminescence; 0% DMSO, 100% Δ7-dafachronic acid. hit rate 1.4% among 370,000;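 active = activation above the mean of all tested compounds plus 3 SD, cut at about 5.5% in these data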;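 also: 100% = response to 3 µM Δ7-dafachronic acid high control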
DAX1 inh-1: inhibits human nuclear receptor DAX1 | hit rate 0.99% among 340,000 | HEK293 Gal4-DAX1 luciferase reporter, luminescence | inhibition, % at 6.75 µM;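 active = inhibition above the mean over all tested compounds plus 3 SD, cut at about 4.2% in these data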;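 also: 0% = DAX1-transfected cells with DMSO and 100% = empty-vector control cells with DMSO; inhibition shows as a rise in luminescence from relieved DAX1 repression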
Target sequence (P51843 207-470 limits assumed): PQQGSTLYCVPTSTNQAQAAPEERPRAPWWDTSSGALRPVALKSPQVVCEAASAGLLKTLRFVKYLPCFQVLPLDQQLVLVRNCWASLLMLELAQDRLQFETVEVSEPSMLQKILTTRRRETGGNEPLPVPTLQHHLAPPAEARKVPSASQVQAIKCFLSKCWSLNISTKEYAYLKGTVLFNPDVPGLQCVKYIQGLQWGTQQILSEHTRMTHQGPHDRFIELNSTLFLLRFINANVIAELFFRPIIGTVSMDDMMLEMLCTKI
hgDAF-12 ag: hgDAF-12 agonism, primary luciferase screen; HEK293 GAL4-hgDAF12 UAS-luciferase reporter, agonist luminescence; normalized to butyrate control; activation, % at 6.8 µM; hit rate 1.8% among 370,000;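 active = activation above a cutoff set at the mean of all screened compounds plus 3 SD, cut at about 10% in these data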;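 also: 0% = DMSO wells and 100% = sodium butyrate wells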
DAX1 inh-2: DAX1 (NR0B1) inhibition, primary screen | HEK293T StAR-luciferase reporter, SF-1/DAX-1 repression relief | hit rate 1.1% among 370,000 | AID 652010 | inhibition, % at 6.8 µM;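 active = inhibition above the mean over all tested compounds plus 3 SD, cut at about 3.6% in these data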;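 also: 0% = DAX-1 cells with DMSO and 100% = cells lacking DAX-1 with DMSO; higher inhibition means more luminescence from relief of DAX-1 repression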
DAX1 conf: confirmation of human DAX1 (NR0B1) inhibitors; inhibition, % at 6.8 µM; hit rate 87% among 2,400; HEK293T StAR-promoter luciferase reporter, SF-1/DAX-1 repression; shares compounds with DAX1 inh-2;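 active = inhibition above the average of every tested compound plus 3 SD, cut at about 3.8% in these data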;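 also: 0% = DAX-1 cells with DMSO and 100% = no DAX-1 control cells with DMSO; active compounds raise luminescence by relieving repression of the StAR reporter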
SF1 mutant ctr: counter-screen for DAX1 inhibitors: nonselective inhibitors with SF-1 AF2 mutant | HEK293 StAR-luciferase, luminescence | shares compounds with DAX1 inh-2 | inhibition, % at 6.8 µM | hit rate 78% among 2,400;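 active = inhibition above the mean of all tested compounds plus 3 SD, cut at about 3% in these data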;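 also: 0% = DAX-1 transfected cells with DMSO and 100% = cells without DAX-1 with DMSO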
LXR ag: activates human LXR-beta, counter-screen for hcDAF-12 agonists. shares compounds with hcDAF-12 act. 3,400 tested, under 10 active. AID 743027. activation, % at 6.8 µM. HEK293 Gal4-LXR tk-luc reporter, luminescence, 24 h; normalized: DMSO 0%, positive control 100%;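 active = mean percent activation of the reporter above a cutoff set as the average over tested compounds plus their standard deviation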
hcDAF12 conf: hcDAF-12 agonism, confirmation assay; shares compounds with hcDAF-12 act; HEK293 hcDAF-12 lit1-tk-luc reporter, luminescence; % of Δ7-dafachronic acid response; activation, % at 6.8 µM; hit rate 61% among 3,400;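 active = mean activation across triplicate tests above the threshold derived from the earlier primary screen, cut at about 5.5% in these data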;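 also: 0% = DMSO only wells and 100% = 3 µM Δ7-dafachronic acid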
hgDAF12 conf: confirmation of H. glycines DAF-12 agonists. hit rate 80% among 3,300. HEK293 GAL4-hgDAF12 luciferase reporter, agonist mode; percent of butyrate response. shares compounds with hgDAF-12 ag. activation, % at 6.8 µM;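 active = mean activation over triplicate wells above the hit cutoff derived from the earlier primary screen, cut at about 11% in these data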;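 also: 0% = DMSO low control and 100% = 2 mM sodium butyrate high control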
LXRb DAF12 ctr: counter-screen for DAF-12 agonists: agonists of human LXR-beta; activation, % at 6.8 µM; HEK293 Gal4-LXR luciferase reporter, 24 h; 3,300 tested, under 10 active; shares compounds with hgDAF-12 ag;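 active = mean activation of the triplicate above a set limit carried over from the primary screen, none filed active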
Active calls of the source: *; · = no result given.

SMILES	ssDAF12 agonist	hcDAF-12 act	DAX1 inh-1	hgDAF-12 ag	DAX1 inh-2	DAX1 conf	SF1 mutant ctr	LXR ag	hcDAF12 conf	hgDAF12 conf	LXRb DAF12 ctr
O=C(CCC(=O)N(CC(=O)NC1CCCC1)c1ccc(F)cc1)Nc1nccs1	-1	1	1	0	1	·	·	·	·	·	·
COc1cc(/C=N/n2nnnc2N)cc(Cl)c1OC	-1	0	2	-1	1	·	·	·	·	·	·
O=C(Nc1ccc2c(c1)OCO2)c1ccc(Cl)s1	1.9*	14*	0	16*	4.6*	12*	9.9*	2	12*	21*	1
O=C(NCc1ccccc1)[C@@H]1CCCN1C(=O)[C@H]1CCCN1C(=O)c1cccc(F)c1	-1	1	·	1	1	·	·	·	·	·	·
N#Cc1ccc(-c2nc3c4ccccc4ccn3c2Cc2ccccc2C(F)(F)F)cc1	0	4	·	9	-2	·	·	·	·	·	·
CC(C)(C)C(=O)Nc1sc2c(c1C(=O)Nc1ccccn1)CCCC2	-2	0	1	7	0	·	·	·	·	·	·
O=C(Nc1ccccc1)c1ccc(F)cc1F	0	2	1	2	0	·	·	·	·	·	·
O=C(O)c1ccc(-c2nnc(-c3ccc([N+](=O)[O-])cc3)o2)cc1	-1	0	0	1	0	·	·	·	·	·	·
Cn1c(C(=O)Nc2ccc3c(c2)OCO3)cc2sccc21	2.5*	14*	4.8*	17*	5.5*	11*	7.0*	1	16*	19*	1
CC(/C=N/NC(=O)c1ccco1)=C\c1ccccc1	0	6	1	18*	6.0*	18*	9.0*	·	·	14*	1
CCCCn1c(N)c(N(CC(C)C)C(=O)c2cccc(S(=O)(=O)N(C)c3ccccc3)c2)c(=O)[nH]c1=O	-1	0	0	-3	1	·	·	·	·	·	·
CCCCOc1ccc(-c2cnc3ccccc3n2)cc1	0	9.0*	1	23*	6.8*	14*	3.5*	2	6.4*	13*	1
CC(Oc1ccc2c3c(c(=O)oc2c1)CCCC3)C(=O)NCC1CCC(C(=O)O)CC1 (stereo unspecified)	-1	-1	1	0	-1	·	·	·	·	·	·
O=C(OC12CCCN(C1)/C(=C/c1ccccc1)C2)C1CCCCC1 (stereo unspecified)	-1	-1	·	-1	-1	·	·	·	·	·	·
Cc1cc(C)c(C)c(S(=O)(=O)N2CCN(C(=O)c3ccccn3)CC2)c1C	-2	0	0	2	-1	·	·	·	·	·	·
CCC(=O)Oc1ccc(C(=O)Nc2ccc3c(c2)OCO3)cc1	1.7*	3	·	22*	5.5*	13*	7.8*	·	·	15*	1
Cc1cccc(NC(=O)c2cnc3ccccn3c2=O)c1	1	8.8*	1	22*	7.7*	11*	4.4*	2	6.1*	17*	1
N/C(=N\OC(=O)c1ccc2ccccc2c1)c1ccncc1	1.1*	7.1*	5.2*	17*	5.2*	10*	6.2*	1	4	14*	1
COc1cc(O)cc(/C=C/c2ccccc2)c1	0	4	2	15*	4.6*	9.3*	5.5*	·	·	16*	1
